HepG2 tox – HepG2 cytotoxicity, counter-screen for TGF-b inhibitors; Potency, µM (series often up to 46.1 µM), actives largely listed as cytotoxic; actives 0.76% (n = 410,000); HepG2 CAGA-GFP viability, ATP luminescence, 18 h
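HepG2 CAGA-GFP cells (1000/well, DMEM with 1% FBS) received compound, then TGF-beta at 500 pg/mL final, and were incubated 18 hours at 37 degrees C. Viability was read by CellTiter-Glo luminescence. Media-only wells were set as complete cell-killing and DMSO as no toxicity.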
ATXN2 expr inh – inhibitors of ATXN2 expression. HEK-293 ATXN2-luciferase reporter, luminescence, 24 h. Potency, µM (titrated, usually from 57 µM), most hits filed as inhibitors. actives 0.72% (n = 360,000). AID 1745845; further: nearly all actives have a fitted effect of over 55% in size
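ATXN2-luciferase reporter cells (luciferase flanked by upstream and downstream ATXN2 gene portions) were treated 24 h at 37 °C with compounds at up to 57 uM. SteadyGlo luminescence gave expression; GF-AFC fluorescence gave viability.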
TDP1 cell noCPT – qHTS for Inhibitors of human tyrosyl-DNA phosphodiesterase 1 (TDP1): qHTS in cells in absence of CPT; DT40 Tdp1-/- hTDP1 cells, no CPT, ATP luminescence, 48 h; Potency, µM (titrated, usually from 46.2 µM), most hits filed as inhibitors; actives 15% (n = 420,000); further: nearly all actives have a fitted effect of over 55% in size
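Seeded 400 DT40-hTDP1 cells/well (vehicle DMSO, no 20 nM CPT); pinned compounds; ≥48 hr at 37 °C; CellTiter-Glo luminescence as viability measure.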
ATXN viability – cell viability loss in ATXN counter-screen. S2 cells (HEK-293 line with an ATXN2-luciferase reporter) viability, CellTiter-Fluor protease fluorescence, 24 h. Potency, µM (titrated, usually from 56.7 µM), actives largely listed as cytotoxic. actives 0.49% (n = 400,000). AID 651635; further: nearly all actives have a fitted effect of over 40% in size
DT40 TDP1 CPT – growth inhibition of DT40 Tdp1-/-;hTDP1 cells with camptothecin (screen for TDP1 inhibitors); chicken DT40 Tdp1-/-;hTDP1 cells + 20 nM CPT, ATP luminescence, 48 h; Potency, µM (highest dose often 46.2 µM), hits mostly inhibitors; actives 12% (n = 420,000); AID 686979; further: nearly all actives have a fitted effect of over 55% in size
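Chicken DT40 Tdp1-/- cells stably complemented with human TDP1 were seeded at 400 cells/well in medium containing 20 nM camptothecin, exposed to pin-transferred compounds, and grown at 37 °C for at least 48 hr. Viability was read as ATP luminescence.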
TGFb inhibitor – inhibitors of TGF-b signaling. HepG2 CAGA-GFP TGF-b/SMAD3 reporter, GFP fluorescence, 18 h; TGF-beta stimulated, 500 pg/mL final. Potency, µM (doses to about 46.1 µM), most hits filed as inhibitors. actives 1.2% (n = 410,000). AID 588855; further: nearly all actives have a fitted effect of over 65% in size
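Inhibition was scored as loss of TGF-beta-induced (500 pg/mL final, 18 hours, 37 degrees C) GFP in HEPG2 cells carrying a CAGA-GFP reporter, in DMEM with 1% FBS. Well GFP was summed per cell; Activity was normalised to unstimulated and stimulated DMSO wells, then concentration-response fitting.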
Large screens that a line does not name were inactive. Sampled rows, rich in hits. Any-hit rate of the full collection: about 17%. The call rests on the fitted dose curve; in most records, active means well fitted curve in the direction sought with a large enough effect; inconclusive means small, poorly fitted or top-dose-only effect, or another doubt; inactive means no such curve, though single readings can be large; an effect the other way counts as inactive or inconclusive.

Cc1ccc([N+](=O)[O-])cc1	none
Cc1ccc(-n2c(O)c(/C=N/Nc3ccccc3)c(=O)[nH]c2=O)cc1C	none
Oc1ccc2c3c1O[C@H]1c4oc5ccccc5c4C[C@@]4(O)[C@@H](C2)N(CC2CC2)CC[C@]314	TDP1 cell noCPT inconclusive, DT40 TDP1 CPT inconclusive
COc1ccc2c(c1OC)CN1CCc3cc4c(cc3[C@H]1C2)OCO4	TDP1 cell noCPT 13µM, ATXN viability inconclusive, DT40 TDP1 CPT 15µM, TGFb inhibitor inconclusive
CC(=O)c1ccc(NC(=O)c2sc3nc4c(cc3c2N)N2CCC4CC2)cc1	ATXN2 expr inh inconclusive, ATXN viability inconclusive (no result: TDP1 cell noCPT, DT40 TDP1 CPT)
C(=C\c1ccccc1)/CN1CCN(CCOC(c2ccccc2)c2ccccc2)CC1	TDP1 cell noCPT 4.6µM, DT40 TDP1 CPT 3.7µM (no result: HepG2 tox, ATXN2 expr inh, ATXN viability, TGFb inhibitor)
COc1cccc(C(=O)NCc2nc(-c3cccc(NC(=O)c4ccoc4C)c3)oc2C)c1	TDP1 cell noCPT inconclusive, ATXN viability inconclusive (no result: HepG2 tox, ATXN2 expr inh, TGFb inhibitor)
COCCCNC(=O)c1c(NC(=O)c2ccco2)n(Cc2ccccc2)c2nc3ccccc3nc12	TDP1 cell noCPT 26µM, DT40 TDP1 CPT inconclusive
C=CCC1(C(C)CC)C(=O)NC(=O)NC1=O (configuration not stated)	none (no result: HepG2 tox, TDP1 cell noCPT, DT40 TDP1 CPT, TGFb inhibitor)
C=CCn1c(O)c(C(CC)=NCCCO)c(=O)[nH]c1=O	TDP1 cell noCPT 8.2µM
CCOc1ccc(NCc2cccn2-c2nnc(N3CCC(C(=O)NCC(C)c4ccccc4)CC3)s2)cc1 (configuration not stated)	TDP1 cell noCPT 8.2µM, DT40 TDP1 CPT 23µM (no result: ATXN2 expr inh, ATXN viability, TGFb inhibitor)
COc1ccc2nc(NC(=O)c3nc(S(=O)(=O)Cc4cccc(C)c4)ncc3Cl)sc2c1	TDP1 cell noCPT 2.1µM, DT40 TDP1 CPT 1.6µM, TGFb inhibitor inconclusive (no result: ATXN2 expr inh, ATXN viability)
CC1CCN(C(=O)CCl)CC1	TDP1 cell noCPT 16µM, ATXN viability inconclusive, DT40 TDP1 CPT inconclusive (no result: ATXN2 expr inh)
O=C1NC(=O)C2(CCCc3ccc(N(CCCl)CCCl)cc32)N1 (configuration not stated)	ATXN2 expr inh inconclusive, TDP1 cell noCPT 0.18µM, DT40 TDP1 CPT 0.41µM
O=C(CCCN1CCC2(CC1)C(=O)N(Cc1cccc(F)c1)CN2c1ccccc1)c1ccc(F)cc1	TDP1 cell noCPT 15µM, DT40 TDP1 CPT 30µM (no result: HepG2 tox, ATXN2 expr inh, ATXN viability, TGFb inhibitor)
COC(=O)/C(C)=C\CC12OC(C)(C)C3CC(C=C4C(=O)c5c(OC)c6c(c(CC=C(C)C)c5OC431)OC(C)(CCC=C(C)C)C=C6)C2=O (configuration not stated)	TDP1 cell noCPT 3.7µM, DT40 TDP1 CPT 4.6µM (no result: HepG2 tox, ATXN2 expr inh, ATXN viability, TGFb inhibitor)
CN1CC[C@@]2(CCCN(C(=O)c3csnn3)C2)C1	none (no result: HepG2 tox, ATXN2 expr inh, ATXN viability, TGFb inhibitor)
O=C(N=Nc1c(O)[nH]c(=O)[nH]c1=O)C1COc2cc3ccccc3cc2O1 (configuration not stated)	TDP1 cell noCPT inconclusive, DT40 TDP1 CPT 18µM
C=CCC1(C(C)CCC)C(=O)N=C(S)NC1=O (configuration not stated)	none (no result: HepG2 tox, ATXN2 expr inh, ATXN viability, TGFb inhibitor)
CCCCOP(=O)(c1ccc(N(C)C)cc1)C(O)c1ccc(OC)c(OC)c1 (configuration not stated)	none
O=C(CSc1nc2ccccc2c(=O)n1-c1ccccc1)Nc1ccc2c(c1)CCC2	TDP1 cell noCPT 21µM, DT40 TDP1 CPT inconclusive
N#CN	none (no result: HepG2 tox, ATXN2 expr inh, ATXN viability, TGFb inhibitor)
CCOC(=O)c1ccccc1OC(=O)NNc1ccccc1	ATXN2 expr inh inconclusive, ATXN viability inconclusive
CCCCCCCCCOc1ccc2[nH]cc(CCN)c2c1	TDP1 cell noCPT 8.2µM, DT40 TDP1 CPT 7.3µM (no result: HepG2 tox, ATXN2 expr inh, ATXN viability, TGFb inhibitor)
CN1CCC(O)(c2cccs2)C(C(=O)c2cccs2)C1 (configuration not stated)	TDP1 cell noCPT 3.7µM, DT40 TDP1 CPT 1.3µM, TGFb inhibitor inconclusive
CCCNC(=O)N1[C@H]2CC[C@@H]1C(C(=O)OC)=C(c1ccc(OC)c(OC)c1)C2	ATXN viability inconclusive
COc1ccc(C(=O)Oc2cccc3cccnc23)cc1S(=O)(=O)N1CCOCC1	HepG2 tox 13µM, TDP1 cell noCPT 3.3µM, DT40 TDP1 CPT inconclusive, TGFb inhibitor 13µM

Screens (PubChem)
